# Assay outcomes (PubChem)
# Hits are enriched below; roughly 0.54% of the tested compounds scored in any of these assays.
# Vif-APOBEC3F blk: Vif-A3F binding inhibition. HeLa A3F-eYFP + Vif (tagged APOBEC3F with the HIV-1 protein that degrades it), YFP fluorescence increase. Potency, µM (top dose mostly 46.1 µM), without a hit: at the highest dose activity, negative = active. actives 0.2% (n = 390,000). AID 602313; also: potency is read from the fitted curve at half-maximal effect; % of control where 0% means no effect; nearly all actives have a fitted effect of over 65% in size
#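 Fluorescence increase (Ex 488/Em 500-530) after overnight compound treatment at 37 deg C flags inhibition of Vif-driven A3F-eYFP loss in stable HeLa A3F-eYFP/Vif cells seeded overnight beforehand.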
# Chronic BCR inh: inhibitors of chronic active B-cell receptor signaling; Potency, µM (titrated, usually from 46.1 µM), without a hit: at the highest dose activity change, negative = inhibition, usual class: inhibitors; actives 0.05% (n = 340,000); ABC-DLBCL IkBa-CBG/CBR reporter, luminescence ratio, 4 h; active = well fitted inhibition curve with a large enough effect in the signal ratio, with a control signal flat, not every such curve was filed as active; inconclusive = small, poorly fitted or top-dose-only effect, or effect the other way, or a change in a side signal; the % refers to the signal ratio;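 also: potency is read from the fitted curve at half-maximal effect; plate controls were basal doxycycline-induced cells for no effect and cells given 10 µM MG132 for full effect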
#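 Cell line TMD8 (human ABC DLBCL), stably expressing tet-inducible CBG68-IkBa fusion and CBR; IMDM/0.5% FBS; cpd up to 46 uM; dox induction, 4 h, 37C/5% CO2; dual luminescence; green/red ratio; MG132 control.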
# MBNL1-CUG inh: MBNL1-poly(CUG) RNA binding inhibition; Q9NR56; TR-FRET MBNL1-His/biotin-(CUG)12 binding, 665/545 ratio; Potency, µM (titrated, usually from 57.5 µM), for inactives: at the top dose activity change, negative = inhibition, most hits filed as inhibitors; actives 0.036% (n = 280,000); AID 2675; active = well fitted inhibition curve with a large enough effect in the signal ratio, with a control signal flat, not every such curve was filed as active; inconclusive = small, poorly fitted or top-dose-only effect, or effect the other way, or a change in a side signal; inactive = no such curve, though single readings can be large or run the other way; the % refers to the signal ratio; also: potency is read from the fitted curve at half-maximal effect; % is scaled to controls: 0 for no effect and ±100 for the full control effect
#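 Compound titration spanned 92 nM–58 uM against the MBNL1-His/biotin-(CUG)12 complex. After 60 min at room temperature with 5 nM streptavidin-XL665 and 0.055 ng/ul terbium anti-His, ratiometric 665/545 nm emission (Ex 340 nm) normalized to controls.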
# TCR activator: activates T cell receptor signaling; primary human leukocytes, anti-CD3, IL-2 HTRF, 48 h; Potency, µM (series often up to 9.22 µM), inactives show top-dose activation of IL-2 secretion, hits mostly activators; AID 504894; 330,000 tested, under 10 active; also: % of control where 0% means no effect
#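 48 hr co-incubation of compounds, a-CD3 beads and primary human leukocytes; IL-2 quantified homogeneously by HTRF with anti-IL-2 K and d2 conjugates.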
# uPA surface inh: inhibitors of cell surface uPA generation; cell surface uPA generation assay, qHTS; Potency, µM (doses to about 38.3 µM), inactives show top-dose activity change, negative = inhibition, actives largely listed as inhibitors; actives 0.31% (n = 330,000); active = well fitted inhibition curve with a large enough effect; inconclusive = small, poorly fitted or top-dose-only effect; inactive = no such curve, though single readings can be large or run the other way; tested in mouse RAW 264.7 cells; also: potency is read from the fitted curve at half-maximal effect; % is scaled to controls: 0 for no effect and ±100 for the full control effect; nearly all actives have a fitted effect of over 55% in size
# Vif-A3G inh: Vif-A3G binding inhibition; Q9HC16; HeLa A3G-eYFP + Vif (tagged APOBEC3G with the HIV-1 protein that degrades it), YFP fluorescence, overnight; Potency, µM (highest dose often 46.1 µM), for the others: at the highest dose activity, negative = active, hits mostly inhibitors; actives 0.076% (n = 410,000); also: potency is read from the fitted curve at half-maximal effect; % is scaled to controls: 0 for no effect and ±100 for the full control effect; nearly all actives have a fitted effect of over 60% in size
# Target sequence (Q9HC16 whole entry, looked up): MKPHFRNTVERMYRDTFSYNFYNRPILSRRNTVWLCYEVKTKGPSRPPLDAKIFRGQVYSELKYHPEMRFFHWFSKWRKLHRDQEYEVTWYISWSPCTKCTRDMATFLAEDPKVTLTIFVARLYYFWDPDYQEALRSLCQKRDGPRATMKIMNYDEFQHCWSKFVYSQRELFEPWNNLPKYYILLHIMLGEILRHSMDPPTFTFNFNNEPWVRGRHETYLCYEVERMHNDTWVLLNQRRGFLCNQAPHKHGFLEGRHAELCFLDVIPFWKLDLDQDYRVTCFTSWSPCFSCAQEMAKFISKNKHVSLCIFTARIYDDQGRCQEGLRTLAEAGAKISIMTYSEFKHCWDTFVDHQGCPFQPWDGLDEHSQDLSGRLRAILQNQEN
#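 Read-out is eYFP fluorescence (Ex 488/Em 500-530) from Vif-expressing HeLa A3G-eYFP cells; more signal means A3G escaped Vif-mediated degradation. Cells plated overnight, compound pinned in, incubated overnight at 37 deg C.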
# MBNL1-CUG FRET: blocks human MBNL1 binding to CUG repeat RNA, TR-FRET validation; shares compounds with MBNL1-CUG inh; actives 50% (n = 140); TR-FRET MBNL1-His / biotin-(CUG)12 binding, 60 min; AID 493199; Potency, µM (series often up to 57.6 µM), for the others: at the top dose activity change, negative = inhibition, hits mostly inhibitors
# MBNL1 AlphaScrn: MBNL1-CUG RNA binding inhibition, AlphaScreen validation. AID 493205. AlphaScreen MBNL1-His / biotin-(CUG)12 binding. Potency, µM (top dose mostly 57.7 µM), for the others: top-dose activity, negative = inhibition, hits mostly inhibitors. shares compounds with MBNL1-CUG inh. actives 30% (n = 140)
# Menin-MLL HTRF: hit in HTRF counterscreen for MBNL1-poly(CUG) binding inhibitors; Potency, µM (titrated, usually from 57.6 µM), without a hit: at the highest dose activity, negative = inhibition, most hits filed as inhibitors; shares compounds with MBNL1-CUG inh; His-Menin/biotin-MLL peptide TR-FRET counterscreen; actives 20% (n = 120)
# * = called active by the depositor; u = inconclusive; x = no result shown; [ ] = dose if it differs, or a comment. Unless noted, calls follow the shape of the dose curve; as a rule, active = well fitted curve in the direction sought with a large enough effect; inconclusive = small, poorly fitted or top-dose-only effect, or another doubt; inactive = no such curve, though single readings can be large; an effect the other way counts as inactive or inconclusive.
SMILES,Vif-APOBEC3F blk,Chronic BCR inh,MBNL1-CUG inh,TCR activator,uPA surface inh,Vif-A3G inh,MBNL1-CUG FRET,MBNL1 AlphaScrn,Menin-MLL HTRF
Cc1ccc(NC(=O)Nc2ccc(F)c(Cl)c2)cc1,7.4%,u,-0.3%,4.3%,-11.5%,-0.7%,x,x,x
CCC(CC)NC(=O)Nc1ccc(F)c(Cl)c1,-9.4%,1.0%,39.8µM*,10.0%,-4.6%,-0.6%,u,3.7%,-23.4%
CC(C)N1CCC2(CC1)C(C#N)=C(N)NC(S)=C2C#N,x,12.0%,u,7.9%[46.1 µM],x,x,20.6µM*,-12.0%,18.3µM*
COc1cc(-c2cc(C(=O)Nc3ccc(O)cc3)c3ccccc3n2)cc(OC)c1OC,2.5%,u,12.9%,-14.7%,6.7%,-8.8%,x,x,x
N.N.N.N.N.N.N.N.N.N.N.N.N.N.O.O.[Cl-].[Cl-].[Cl-].[Cl-].[Cl-].[Cl-].[Ru].[Ru].[Ru],x,x,x,x,x,x,u,0.178µM*,x
Cn1nccc1NC(=O)Nc1cccc(Br)c1,1.1%,7.6%,10µM*,-3.9%,-31.7%,-9.0%,8.19µM*,-4.6%,25.9µM*
O=C(OC[C@H]1O[C@@H](OC(=O)c2cc(O)c(O)c(OC(=O)c3cc(O)c(O)c(O)c3)c2)[C@H](OC(=O)c2cc(O)c(O)c(OC(=O)c3cc(O)c(O)c(O)c3)c2)[C@@H](OC(=O)c2cc(O)c(O)c(OC(=O)c3cc(O)c(O)c(O)c3)c2)[C@@H]1OC(=O)c1cc(O)c(O)c(OC(=O)c2cc(O)c(O)c(O)c2)c1)c1cc(O)c(O)c(OC(=O)c2cc(O)c(O)c(O)c2)c1,x,u,x,x,x,x,x,x,36.6µM*
COc1ccc(/C=C2\SC(N)=NC2=O)cc1,2.6%,-1.9%,u,x,-11.4%,2.9%,x,x,x
Cn1nccc1NC(=O)Nc1ccc(Cl)cc1,0.3%,9.3%,39.8µM*,3.1%,-8.0%,-2.8%,10.3µM*,0.1%,u
COCCn1c(SCc2nc3sc(C(=O)OC)c(C)c3c(=O)[nH]2)nc2ccccc21,u,2.6%,-2.3%,-10.9%,-0.3%,2.8%,x,x,x
Nc1c(Br)cc(/C=C/c2ccnc3ccccc23)cc1Br,x,x,x,x,x,-4.2%,x,x,x
CC(=O)Nc1ccc(/C=C/c2ccnc3ccccc23)cc1,x,x,x,x,x,-14.7%,x,x,x
COc1ccc(CCNC(=O)C2CC(=O)N(c3ccc(C)cc3)C2)cc1OC (stereo not given),-9.7%,-12.0%,-4.3%,-9.1%,-12.1%,1.5%,u,-8.1%,0.8%
COc1ccc(CC2=C(O)c3ccccc3C(=O)C2=O)cc1,0.8%,u,u,3.1%,-0.4%,-24.4%,x,x,x
CC(C)(C)OC(=O)NS(=O)(=O)NOCc1ccccc1,x,x,x,x,x,3.7%,x,x,x
CCN(CC)/[N+]([O-])=N/Oc1ccc([N+](=O)[O-])cc1[N+](=O)[O-],x,x,x,x,x,-0.8%,x,x,x
Nc1nc2ccc([N+](=O)[O-])cc2[nH]1,-0.2%,-1.8%,u,-3.2%,-9.6%,-1.2%,x,x,x
COc1cc(C(=O)N/N=C/c2ccc(OC)c(CN3CCN(c4ccc(F)cc4)CC3)c2)ccc1O,9.3%,u,31.6µM*,2.2%,-2.3%,-1.4%,u,-29.2%,-18.5%
